FPRL1 ligand: binds the human formylpeptide receptor-like-1 FPRL1; inhibition, % (concentration not given with the values); P25090; AID 441; FPRL1-expressing cells, fluorescent ligand binding inhibition, flow cytometry; hit rate 0.3% among 24,000;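 also: 0% = buffer alone and 100% = receptor blocker peptide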
Target sequence (P25090 whole entry, looked up): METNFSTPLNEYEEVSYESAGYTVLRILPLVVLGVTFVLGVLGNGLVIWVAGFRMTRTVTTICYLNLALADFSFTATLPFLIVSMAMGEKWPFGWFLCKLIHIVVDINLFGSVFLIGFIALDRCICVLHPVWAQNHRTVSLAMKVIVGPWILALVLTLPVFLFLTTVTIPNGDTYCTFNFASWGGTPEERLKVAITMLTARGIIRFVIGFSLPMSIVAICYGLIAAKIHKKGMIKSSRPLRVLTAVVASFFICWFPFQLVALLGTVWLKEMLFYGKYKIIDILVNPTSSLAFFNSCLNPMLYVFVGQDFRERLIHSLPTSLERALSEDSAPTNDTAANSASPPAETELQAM
FPR ligand: ligands of human FPR, also counter-screen for FPRL1 ligands | P21462 | FPR-expressing cells, fluorescent ligand binding, flow cytometry | inhibition, % (test concentration not listed) | hit rate 0.74% among 24,000;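 also: 0% = buffer wells and 100% = receptor blocker peptide wells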
QS inhibitor: inhibitors of bacterial quorum sensing in S. aureus; hit rate 0.3% among 24,000; S. aureus RN6390 RNAIII-GFP reporter, AIP-induced, flow cytometry 3 h; inhibition, % at 2 µM;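 active = share of bacteria positive for the green fluorescent reporter and its mean brightness both inhibited by 50% or more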;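 also: 0% = AIP-stimulated control and 100% = unstimulated bacteria without AIP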
An asterisk follows results filed as active; . = no result given. Compounds with a hit are over-represented: about 0.96% of the library has one in this group of screens. Rule as the data show it, unless noted: active = inhibition above about 30%; inconclusive = no clear call, values can overlap the other calls; inactive = below that.

SMILES | FPRL1 ligand | FPR ligand | QS inhibitor
COc1ccccc1-n1c(CNC(=O)c2ccco2)nnc1SCC(=O)Nc1ccc(F)cc1 | 3 | 47* | 2
Cc1ccccc1-n1c(Cn2c(=O)sc3ccccc32)nnc1SCC(N)=O | 6 | 4 | -2
CCOC(=O)c1nc(N2CCN(C(=O)OCC)CC2)c2c3c(sc2n1)CCCC3 | -3 | 2 | -1
CCCCN(CC)CCCNC(=O)c1cc2cc3ccc(OC)cc3nc2o1 | 6 | -4 | -1
O=C(NCC(c1cccnc1)N1CCOCC1)c1cccc(Cl)c1 (configuration not stated) | -3 | 1 | -2
Nc1ccc(Sc2nnnn2-c2ccccc2)c(Cl)c1 | 1 | -4 | 0
O=C(CN1CCOCC1)NCC12CC3CC(CC(C3)C1)C2 | -3 | -2 | -2
CCCCNC(=O)c1sc(=S)n2c1[nH]c(=O)c1ccccc12 | 4 | 89* | -3
CCN(CC)S(=O)(=O)c1ccc2[nH]cc(C(=O)NCCC3=CCCCC3)c(=O)c2c1 | -2 | 8 | 15
O=c1c2c(nc3c(-c4ccc(Cl)cc4)c[nH]n13)CCCC2 | 1 | 71* | .
COc1cc(NC(=O)C2C3C=CC(C3)C2C(=O)O)c(OC)cc1Cl (configuration not stated) | -10 | -12 | 0
O=C(NCCCN1CCCC1)Nc1cccc2ccccc12 | 7 | -3 | -5
Cc1ccc(C)c(/C(O)=C2/C(=O)C(=O)N(CCN3CCOCC3)C2c2ccc(C)o2)c1 (configuration not stated) | -2 | 0 | .
CC(C)OP(=O)(c1ccc(N(C)C)cc1)C(O)c1ccccc1F (configuration not stated) | -3 | -6 | -2
CCc1oc2ccccc2c1C(=O)c1cc(Br)c(O)c(Br)c1 | 7 | 10 | 52*
O=C(NC1CCCCC1)c1sc(=S)n2c1[nH]c(=O)c1ccccc12 | -3 | 62* | 0
CC(Oc1ccccc1)C(=O)NC1CCN(Cc2ccccc2)CC1 (configuration not stated) | -4 | -3 | -2
COc1ccc(OC)c(NC(=O)[C@H]2CC=CC[C@H]2C(=O)O)c1 | 3 | 3 | 0
COc1ccc(-c2cc(C(F)(F)F)nc(N3CCN(c4ccc(F)cc4)CC3)n2)cc1OC | 2 | -4 | 7
O=C(NCC(c1cccnc1)N1CCN(c2ccccc2F)CC1)c1cccc(Cl)c1 (configuration not stated) | -2 | -2 | 59*
CCOC(=O)CSc1nnc(CNC(=O)c2cc(OCC)c(OCC)c(OCC)c2)n1C | 51* | -6 | -2
CCn1c(SCc2cc(=O)[nH]c3ccccc23)nc2c1c(=O)n(C)c(=O)n2C | 5 | 6 | 0
Cc1[nH]n2c(=O)c3c(nc2c1-c1cccc2ccccc12)CCC3 | 28 | 48* | .
CCOc1ccc(NC(=O)C2CCCN(S(=O)(=O)c3c(C)n[nH]c3C)C2)cc1 (configuration not stated) | 4 | 4 | -3
CCN(CC)CCN1C(=O)C(O)=C(C(=O)c2cccs2)C1c1ccccn1 (configuration not stated) | -1 | -5 | 1
SMILES | FPRL1 ligand | FPR ligand | QS inhibitor
CCSc1nnc(NC(=O)CSc2nnc(Cc3cccn3C)n2-c2ccc(C)cc2)s1 | -5 | 1 | -4
Cc1[nH]n2c(=O)cc(Cc3ccccc3)nc2c1C#N | -2 | 7 | 5
O=C(Nc1ccccc1C(F)(F)F)N1CCN(c2ccc3nnc(-c4ccc(F)cc4)n3n2)CC1 | 20 | -3 | -5
c1csc(CCNc2ncnc3sc4c(c23)CCC4)c1 | -4 | 7 | 67*
COc1cccc(/C(O)=C2/C(=O)C(=O)N(Cc3cccnc3)C2c2ccco2)c1 (configuration not stated) | 26 | 34* | .
CCOc1ccccc1NC(=O)CSc1nccn1-c1ccccc1 | 37* | 44* | 0
C=CCOc1cccc(C2C(C(=O)c3ccc(C)o3)=C(O)C(=O)N2c2nccs2)c1 (configuration not stated) | -4 | 2 | .
O=C(c1ccccc1S(=O)(=O)NCc1ccccc1)N1CCCC1 | -1 | 0 | -3
CCc1cc(=O)oc2cc(OC(C)=O)cc(OC(C)=O)c12 | 2 | 18 | 0
CCCOc1ccc(C2C(C(=O)c3ccc(C)o3)=C(O)C(=O)N2Cc2cccnc2)cc1 (configuration not stated) | 11 | 52* | 7
O=C(NC1CC1)c1ccc(CSCc2cccc(F)c2)o1 | -3 | 3 | 1
CCc1ccc2[nH]c(=O)c(CN(CCCN3CCOCC3)C(=O)Nc3cccc(Cl)c3)cc2c1 | . | . | 60*
CCc1c(C)nc2c(C#N)c(C)[nH]n2c1=O | 27 | 50* | .
Cc1ccc(-c2nc(CS(=O)CC(=O)NCc3ccccc3)c(C)o2)cc1 (configuration not stated) | 6 | 3 | 1
C=CCOc1ccc(/C(O)=C2/C(=O)C(=O)N(CCN3CCOCC3)C2c2ccc(C)cc2)cc1 (configuration not stated) | -6 | -6 | .
O=c1c(Oc2ccccc2Br)c(C(F)(F)F)oc2c(CN3CCCC3)c(O)ccc12 | -8 | -23 | .
CCOC(=O)C1CCCN(C(=O)c2cn(C)c3ccc(S(=O)(=O)N4CCCC4)cc3c2=O)C1 (configuration not stated) | 0 | 6 | -1
COCCN1C(=O)C(=O)/C(=C(/O)c2cccc(OC)c2)C1c1ccco1 (configuration not stated) | -5 | 15 | .
CCc1ccccc1NC(=O)CN(c1cccc(OC)c1)S(C)(=O)=O | 8 | -1 | -2
CCOc1ccc(NC(=O)C2CCCN(S(=O)(=O)c3c(C)nn(C)c3C)C2)cc1 (configuration not stated) | 0 | -12 | 96*
CN1CCN(CCCNC(=O)Nc2cccc3ccccc23)CC1 | 32* | 5 | -5
CC(C)CCn1cnc2c(cnn2-c2ccc(F)cc2)c1=O | 5 | 12 | -2
CCOc1ccccc1C(=O)N1CCN=C1SC | 0 | 2 | -1
CCOC(=O)CCn1nc(-c2ccc(Cl)cc2)cc1N | 51* | 54* | -9
O=C(Nc1ccccc1)N(CCCN1CCOCC1)Cc1cc2cc3c(cc2[nH]c1=O)OCCO3 | 0 | -9 | 2
SMILES | FPRL1 ligand | FPR ligand | QS inhibitor
COc1cccc(C2C(C(=O)c3cc4ccccc4o3)=C(O)C(=O)N2c2cc(C)on2)c1OC (configuration not stated) | 2 | 54* | .
O=C(CSc1ncnc2sc3c(c12)CCCCC3)NCc1ccco1 | 0 | 4 | -1
COc1cccc(C2C(C(=O)c3ccc(C)o3)=C(O)C(=O)N2CCCN(C)C)c1 (configuration not stated) | 7 | 6 | -1
CCOC(=O)c1c(COc2ccccc2)oc2ccc(O)cc12 | . | . | 5
O=C(NCC1CCCO1)c1sc(=S)n2c1[nH]c(=O)c1ccc(C(=O)N3CCCCC3)cc12 (configuration not stated) | -1 | -1 | 4
CCOC(=O)CSc1nnc(CNC(=O)c2cc(OC)c(OC)c(OC)c2)n1C | -2 | 2 | 26
CCOc1cc(C(=O)NCc2nnc(SCC(=O)OC)n2C)cc(OCC)c1OCC | 75* | 9 | 2
COCCNC(=O)CN1C(=O)CC(C)(C)S(=O)(=O)c2ccccc21 | 2 | 0 | 2
COC(=O)c1cc2c(cc1NC(=O)CSCCc1ccccn1)OCO2 | -22 | -3 | 0

From PubChem BioAssay
